# According to the supplement of paper PMC13380429:
# Test system: Vero E6 infected with SARS-CoV-2
# Experiment: morphology score (similarity to uninfected cells); higher = more like uninfected cells
# Conditions: 24 h
row,Compound,morphology score
1,Cc1oc2ccccc2c1CNC(=O)NCc1cccs1 (10 µM),0.0505
2,CO/N=C1\CN(c2nc3c(cc2F)c(=O)c(C(=O)O)cn3C2CC2)CC1CN (stereo not given) [gemifloxacin] (10 µM),0.163
3,O=c1ccc2ccccc2o1 [coumarin] (10 µM),0.114
4,Cc1ccc(CCCO)c(NCc2ccc3nc(NCCCN4CCOCC4)n(Cc4nc(C)ccc4O)c3c2)c1 (10 µM),0.227
5,OCCNCCCOc1cccc(Cl)c1Cl (0.833333 µM),0.093
6,CCCCNC(=O)[C@@H]1Cc2ccccc2N1C(=O)[C@@H](N)CC [butabindide] (10 µM),0.203
7,c1cnc(SCc2cccnc2)nc1 [tasuldine] (10 µM),0.175
8,CN(C)C/C=C(/c1ccc(Br)cc1)c1cccnc1 [zimelidine] (10 µM),0.166
9,O=C(O)c1ccc(O)c2ncccc12 (10 µM),0.022
10,Nc1ncn([C@H]2C[C@H](O)[C@@H](CO)O2)c(=O)n1 [decitabine] (10 µM),0.0186
11,OCc1cncc(F)c1 [5-fluoro-3-pyridyl-methanol] (10 µM),0.135
12,O=C1C=CC(=O)C2=C1C1c3ccccc3C2c2ccccc21 (10 µM),0.00761
13,COc1cc(Nc2ncc(F)c(Nc3ccc4c(n3)NC(=O)C(C)(C)O4)n2)cc(OC)c1OC (10 µM),0.09
14,N[C@H](C(=O)O)c1ccc(O)cc1 [oxfenicine] (10 µM),0.246
15,Cc1cc(/C=C/c2ccc3cc(N(C)C)ccc3[n+]2C)c(C)n1-c1ccccc1 [pyrvinium-pamoate] (10 µM),-0.0751
